ChEMBL document CHEMBL1157539, “Thousands of chemical starting points for antimalarial lead identification” (Nature, 2010)

The molecules below were run on HepG2 (assay: GSK_TCMDC: Percent inhibition of human HepG2 cell line. Test compounds present at 10uM.).
Format: functional

| Compound | Inhibition |
| --- | --- |
| Cc1ccc(Nc2nccc(NCC(O)c3cccc(C(F)(F)F)c3)n2)cc1 (stereo not given) | 19% |
| CCOC(=O)c1ccc(-c2cnc(N)c(-c3nc4cccc(C)c4[nH]3)c2)cc1 | 43% |
| Cc1ccccc1C1CCN(c2ncc(C(=O)NC3CC3)cc2Cl)CC1.O=C(O)C(F)(F)F | 22% |
| CCOc1cc(C(=O)N[C@@H](Cc2ccccc2)[C@H](O)CNCc2cc(OC)cc(OC)c2)cc(N2CCCC2=O)c1.Cl | 0% |
| Cc1cc(N(C)C2CCN(CC3CCCCC3)C2)nc(Nc2ccc(Cl)cc2)n1 (stereo not given) | 0% |
| COc1ccc2[nH]cc(C3CCN(CCC4CCN(C(=O)/C=C/c5ccc(Cl)c(Cl)c5)CC4)CC3)c2c1 | 52% |
| CCc1cc2c3c(N)nc(N)nc3ccc2n1C(CC)CC | 71% |
| Cl.NCCCCc1c(-c2ccc(Cl)c(Cl)c2)[nH]c2ccc(Cl)cc12 | 33% |
| O=C(C=Cc1cn(-c2ccccc2)nc1-c1ccccc1)N1CCN(c2ccncc2)CC1 | 11% |
| CC1(C)N=C(N)N=C(Nc2ccc(F)c(F)c2)N1.Cl | 59% |
| Br.Cn1c(=N)n(CC(=O)OCc2ccc(OCc3ccccc3)cc2)c2ccccc21 | 5% |
| CCc1nc2ccc(C(=O)OC)nc2n1Cc1ccc2oc(-c3ccccc3N)c(Br)c2c1 | 8% |
| CCCCN(C)CC#Cc1ccc(-c2ccc3[nH]c(C)c(Br)c(=O)c3c2)cn1 | 3% |
| Cc1nc(-c2nc(NCc3ccccn3)ncc2-c2ccsc2)sc1C | 0% |
| O=c1cc(NCCCNCc2ccccc2-c2ccccc2)[nH]c2ccccc12 | 0% |
| Cc1ccc(NC(=O)N2CCCN(CCCCCNC(=O)/C=C/c3ccc(Cl)c(Cl)c3)CC2)cc1 | 12% |
| Cc1nc(N)nc(N)c1CCCOc1ccccc1Cl | 40% |
| CCCc1ccc(C(=O)N2C(c3nccs3)C(C(N)=O)CC2(CC(C)C)C(=O)O)cc1 (stereo not given) | 16% |
| Br.CC1(C)NC(N)=NC(=N)N1OCCc1cccc2ccccc12 | 57% |
| Cc1ccc(/C=C/C(=O)NC2CCC(N3CCC(c4ccccc4C)CC3)CC2)cc1C (stereo not given) | 12% |

| Compound | Inhibition |
| --- | --- |
| O=C(Nc1nc(-c2ccccn2)cs1)c1ccc(Br)s1 | 40% |
| CC(=O)Nc1ccc(CNC2Cc3ccc(-c4ccc(Cl)c(Cl)c4)cc3C2)cc1 (stereo not given) | 49% |
| COc1ccc2nc(C)cc(Nc3ccc(Oc4ccc5ccccc5c4Cl)c(Cl)c3)c2c1 | 32% |
| COc1ccc2ncc(F)c(CCN3CC[C@@H](CNCc4ccc5c(c4C)OCCO5)C3)c2n1.Cl | 17% |
| COc1ccc2nccc(N(C)CC3(O)CCC(NCc4cc5c(cn4)OCCO5)CC3)c2n1.Cl (stereo not given) | 1% |
| O=C(Nc1cccc(Cl)c1N1CCOCC1)C(Cl)(Cl)Cl | 3% |
| CC(C)C[C@H](NC(=O)c1cc2ccccc2s1)C(=O)N[C@H]1CCN(Cc2ccc(OCCN3CCNCC3)c3ccccc23)C1.O=C(O)C(F)(F)F | 43% |
| CS(=O)(=O)c1ccc(CCNCc2ccc(-c3cccc(-c4nc5ccccc5[nH]4)c3)cc2)cc1.O=C(O)C(F)(F)F | 40% |
| CCCN1CCN(CCCNC(=O)c2cc3c(-c4ccc(Cl)cc4)nn(C)c3s2)CC1 | 46% |
| CN1CCN(c2ccnc3ccc(NC(=O)Nc4cccc(C#N)c4)cc23)CC1 | 11% |
| O=C(Nc1ccc(Oc2ccc(OC(F)(F)F)cc2)cc1)c1ccco1 | 5% |
| Cc1cn(CC(=O)Nc2cccc(-c3cccc(-c4nc5cccc(C)c5[nH]4)c3)c2)c(=O)[nH]c1=O | 2% |
| Cc1noc(C)c1-c1cccc(CNCc2cccc(-c3cccc(-c4nc5cc(C(F)(F)F)ccc5[nH]4)c3)c2)c1.O=C(O)C(F)(F)F | 18% |
| COc1cc2c(cc1C=CC(=O)N1CCN(Cc3nc(O)c4c(C)c(C)sc4n3)CC1)OC(C)C2 (stereo not given) | 0% |
| O=c1ccc(CNc2nc(NCCc3ccccc3)nc3cc(Cl)ccc23)c[nH]1 | 21% |
| COc1ccccc1/C=C/C(=O)N(C)C1CCN(CCCCCNC(=O)/C=C/c2ccc(Cl)c(Cl)c2)CC1 | 71% |
| CN1CCN(c2ccc(Nc3nccc(-c4c(-c5cccc(NC(=O)c6c(F)cccc6F)c5)nn5ccccc45)n3)cc2)CC1 | 86% |
| N#Cc1cc([N+](=O)[O-])ccc1-n1nc(-c2cccc(Cl)c2)n(Cc2ccco2)c1=S | 12% |
| COc1cc(CNCCCCCCNCc2cc(OC)cc3ccccc23)c2ccccc2c1.CS(=O)(=O)O | 57% |
| O=c1c(NCCCN(Cc2ccc(F)cc2)c2ccccn2)c(NCc2ccncc2)c1=O | 30% |
